# Compound activity (PubChem BioAssay)
# A selection: hits, their analogues and other compounds. The true share with any hit is near 0.93%.
# FBPA coupling cs = coupling enzyme interference in Giardia aldolase counter-screen; actives 0.67% (n = 290,000); coupling enzyme system counterscreen, AmpLite Red fluorescence; activity change, negative = inhibition, % at 58.2 µM, hits read low; AID 2472; in the data active = activity change below about -30%
#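 Final compound at 57.5 uM, incubated 10 min at RT with coupling enzyme reagent (glyceraldehyde-3-phosphate), then 20 min with substrate and AmpLite Red detection. Fluorescence read at 525/598 nm; tests interference with the coupling assay, not aldolase inhibition.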
# RGS12 GoLoco inh = RGS12 GoLoco-Gai1 interaction inhibition | P63096 | Potency, µM (series often up to 61.6 µM), without a hit: at the top dose activity, negative = inhibition, usual class: inhibitors | actives 0.44% (n = 230,000) | Gai1:RGS12 GoLoco peptide FP, rhodamine, 10 min; active = well fitted inhibition curve with a large enough effect, not every such curve was filed as active; inactive = no such curve, though single readings can be large or run the other way; note: potency is the fitted concentration of half-maximal effect; nearly all actives have a fitted effect of over 30% in size
# Target sequence (P63096 whole entry, looked up): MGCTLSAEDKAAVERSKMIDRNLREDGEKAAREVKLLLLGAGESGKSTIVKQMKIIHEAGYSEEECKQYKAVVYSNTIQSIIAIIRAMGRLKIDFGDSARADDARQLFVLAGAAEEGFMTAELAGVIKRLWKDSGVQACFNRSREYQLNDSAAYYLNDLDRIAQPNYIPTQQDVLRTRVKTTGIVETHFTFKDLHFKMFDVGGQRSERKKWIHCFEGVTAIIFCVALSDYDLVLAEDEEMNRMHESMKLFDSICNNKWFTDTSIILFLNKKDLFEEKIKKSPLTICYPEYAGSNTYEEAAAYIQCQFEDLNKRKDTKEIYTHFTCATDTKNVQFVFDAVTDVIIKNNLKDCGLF
# TR SRC2 fluor cs = Texas Red fluorescence interference in TRb-SRC2 counter-screen | TRb/SRC2 Texas Red total fluorescence interference | Potency, µM (series often up to 106 µM), for inactives: at the top dose fluorescence change, negative = quenching | actives 0.29% (n = 280,000); active = well fitted curve in either direction with a large enough effect; inconclusive = small, poorly fitted or top-dose-only effect; note: potency is the fitted concentration of half-maximal effect
#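 Human TRb ligand-binding domain at 0.6 uM with 20 nM Texas Red SRC2 peptide in Tris buffer containing 1 uM T3 and 5% DMSO, incubated with compound 5 h at ambient temperature. Total fluorescence (555/632 nm) calculated as parallel + 2 × perpendicular.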
# TRb SRC2 PPI = disrupts binding of human TR beta to SRC2 | P10828 | TRbeta-SRC2 peptide binding, fluorescence polarization; receptor liganded with 1 µM T3 | Potency, µM (titrated, usually from 106 µM), for inactives: top-dose activity change, negative = inhibition, usual class: inhibitors | actives 0.065% (n = 280,000); active = well fitted inhibition curve with a large enough effect; inconclusive = small, poorly fitted or top-dose-only effect, or effect the other way;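 note: potency is the fitted concentration of half-maximal effect; plate controls were bound peptide for no effect and peptide without receptor for full effect; nearly all actives have a fitted effect of over 50% in size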
#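 TRb LBD 0.6 uM + Texas Red SRC2 peptide 20 nM, 1 uM T3, Tris buffer w/ 5% DMSO; compound pinned, 5 h RT; FP read ex 555/em 632; normalized to unbound and bound controls.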
# An asterisk follows results filed as active; i = inactive; u = inconclusive; x = no result given; [ ] = another dose, or the depositor's remark. Unless noted, % is set by controls: 0 for no effect and ±100 for the full control effect.
SMILES,FBPA coupling cs,RGS12 GoLoco inh,TR SRC2 fluor cs,TRb SRC2 PPI
COc1cccc([C@H](O)Cn2cc(-c3cccc(CON=C(C)C)c3)nn2)c1,2,x,1%[11.2 µM],0%[11.2 µM]
Nc1c(C(=O)NCCN2CCOCC2)c2nc3ccccc3nc2n1-c1ccccc1,-30*,1%,-2%,-9%
OCCOCCOCCOCCOCCO,x,x,0%[201 µM],4%[201 µM]
CCCC(=O)Nc1nc(C)c(-c2csc(Nc3cc(OC)ccc3OC)n2)s1,-1,-7%,-5%,-2%
CCOc1ccccc1CNC(=O)CN1C(=O)c2cccnc2Oc2ccc(C)cc21,x,x,22µM*[quencher],-13%
CCN=c1scc(C)n1/N=C/c1ccc(O)c(O)c1O,-37*,8%,-19%,1%
OC(COCc1ccccc1)Cn1cnc2ccccc21 (configuration not stated),0,4%,-2%,-7%
COc1cc2nc(-c3ccc(Br)o3)oc(=O)c2cc1OC,-40*,-22%,5%,8%
Cc1cc(NC(=O)COc2cccc3cccnc23)no1,-32*,8%,3%,11%
Cc1ccc2nc(-c3ccc(NC(=O)COc4ccc(Br)cc4Br)cc3)sc2c1,x,x,0.32µM*[quencher],-30%[53 µM]
Cc1ccc(CSCC(=O)N/N=C/c2ccc(OCC(=O)Nc3ccc(C)cc3)cc2)cc1,8,76%,-15%,27%
CCN1CCc2c(sc(N)c2C(N)=O)C1,-15,14%,3%,-11%
CC(=O)c1cccc(NC(=O)c2ccc(-c3ccccc3[N+](=O)[O-])o2)c1,-59*,14%,0%,-2%
CCOc1cc2c(C#N)c(N3CCOCC3)nc(N)c2c(N)n1,-48*,9%,-2%,0%
C=Cc1ccccc1Br,x,x,0%[201 µM],0%[201 µM]
CCN(CC)C(=O)CSc1nc2cc3c(cc2c(=O)n1Cc1ccc2c(c1)OCO2)OCO3,0,4%,2%,0%
O=C(CSCc1ccc(Cl)cc1)N/N=C/c1ccccc1,-37*,-7%,1%,-16%
O=c1[nH][nH]c(C(F)(F)F)c1C=Nc1ccccc1,2,-3%,-2%,-4%
COCCNC(=O)c1c(N)n(-c2ccccc2)c2nc3ccccc3nc12,-6,3%,-1%,-11%
CC1=C(Nc2ccc(C(=O)O)cc2)C(=O)c2ccccc2C1=O,-12,x,x,x
Cc1nn(-c2ccc(S(=O)(=O)O)cc2)c(O)c1N=Nc1ccc(-c2ccc(N=Nc3ccc4c(S(=O)(=O)O)cc(S(=O)(=O)O)c(N)c4c3O)c(O)c2)cc1O.[Cu].[Cu],x,3.2µM*,x,x
N#Cc1cc2ccc(N3CCOCC3)cc2cc1C#N,-43*,-13%,-1%,-6%
Clc1cccc(CNc2cc(-c3ccccc3)nc3nncn23)c1,x,x,0%,-2%
O=C=NC1CCC(CC2CCC(N=C=O)CC2)CC1 (configuration not stated),x,x,0%[201 µM],6%[201 µM]
CCCOc1ccccc1C1C(C(=O)Nc2ccccc2)=C(C)Nc2nnnn21 (configuration not stated),x,x,0.1µM*[quencher],-11%
SMILES,FBPA coupling cs,RGS12 GoLoco inh,TR SRC2 fluor cs,TRb SRC2 PPI
COc1cccc2c1cc1c(=O)n(CC(=O)NCc3ccco3)nc(C)n12,x,x,u,-4%
COc1ccc(C(=O)OCCc2ccc(O)cc2)cc1,-1,2%,-2%,-6%
O=C(O)c1ccc(Cl)c2c1C1C=CCC1C(c1ccccn1)N2 (configuration not stated),-19,10µM*,-3%,u
c1ccc(-c2n[nH]nc2-c2ccccc2)cc1,-4,0%,1%,1%
O=C1c2ccccc2-c2onc3ccc(NCCCn4ccnc4)c1c23,-17,i,45µM*[fluorescent],16µM*
Oc1cccc2cnccc12,-9,-11%,-5%,-10%
Cn1ccc(-c2ccccc2)n1,1,6%,-1%,-2%
COc1ccc(NC(=O)c2cn3c4c(ccc(Cl)c4c2=O)OC(C)C3)cc1OC (configuration not stated),x,x,25µM*[quencher],-18%
OCC(CO)(CO)COCC(CO)(CO)CO,x,x,4%[201 µM],1%[201 µM]
CCc1cccc(NC(=O)CCc2nc3cccnc3n2-c2ccccc2)c1,x,x,0%,3%
COc1ccc(CN2C(=O)N(c3cccc(C)c3)C(=O)C2CC(=O)Nc2ccc(F)cc2)cc1OC (configuration not stated),x,x,0%,0%
Brc1cc2[nH]cnc2c2ccccc12,-39*,22%,1%,5%
Cc1nnc(Nc2ccccc2)n(N)c1=O,1,3%,-1%,5%
CC[C@@H](C)C(N)C(=O)O (some centres not stated),2,x,0%,-2%
CCCCNS(=O)(=O)c1ccccc1,x,x,-3%[201 µM],-3%[201 µM]
Cc1nnc(N/N=C/c2ccc([N+](=O)[O-])cc2)n1N,-45*,0%,-2%,5%
Cc1ccc2nc(-c3ccc(NC(=O)COc4c(C)ccc(C)c4C)cc3)sc2c1,x,x,0%,1%
O=C(COc1ccccc1[N+](=O)[O-])N/N=C/c1ccc(OC(=O)c2ccco2)cc1,-3,1%,282µM*[quencher],-11%
COCCCNC(=O)CC(=O)N/N=C\c1ccc(SC)cc1,-70*,-1%,-5%,0%
COc1cc2c(cc1OC)CN(Cc1nc3ccsc3c(=O)[nH]1)CC2,-43*,21%,-1%,12%
COC(=O)[C@@H]1[C@@H](O)[C@]2(O)c3ccccc3O[C@]2(c2ccccc2)[C@H]1c1ccccc1,1,x,-2%[11.2 µM],-3%[11.2 µM]
C1CNCCNCCCNCCNC1,-1,9%,-4%,-9%
Nc1c(C(=O)NCC2CCCO2)sc2nc3c(c(-c4ccco4)c12)CC/C3=C\c1ccco1 (configuration not stated),-16,76%,11µM*[quencher],9%
COC(=O)c1cccc(-c2ccc(C(c3c(C)[nH][nH]c3=O)c3c(C)[nH][nH]c3=O)o2)c1,-46*,2%,-5%,-28%
CCC(C(=O)O)C1CCC(C)C(C(C)C(O)C(C)C(=O)C(CC)C2OC3(C=CC(O)[C@@]4(CC[C@](C)(C5CC[C@@](O)(CC)C(C)O5)O4)O3)C(C)CC2C)O1 (some centres not stated),4,28µM*,-3%,7%
CCOc1cc(C2CC(=O)N3CN(C4CCCCC4)CSC3=C2C#N)ccc1O (configuration not stated),-35*,-13%,1%,-4%
CCN(CC)C(=O)c1cc([N+](=O)[O-])cc2c1-c1ccc([N+](=O)[O-])cc1C2=C(C#N)C#N,-34*,-38%,-5%,-7%
CCCCCCCCCCCCCCC(=O)OC,x,x,-2%[201 µM],1%[201 µM]
CC1=CC(C)(C)Nc2ccc(OC(=O)CN3C(=O)c4ccccc4C3=O)cc21,-2,-6%,-7%,-2%
